Most compounds without a hit are left out; they make up all but 2.7% or so of the library.
IP6K1 inh = Primary qHTS assay for small molecule inhibitors of Inositol hexaphosphate kinase 1 (IP6K1); Inositol hexakisphosphate kinase 1 (Homo sapiens), Q92551; 140,000 compounds, 0.81% hits; activity change, % (series mostly up to about 58 µM); IP6K1 kinase, ADP-Glo luminescence, 2 h; stronger effect = lower value; AID 1645851, 2021; in the data active means activity change below about -25%
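ADP-Glo luminescence measures ADP made by human IP6K1 during a 2 h RT reaction with ATP/IP6 (mix at 1.3 mM/130 uM); top library doses 57.5 and 19.1 uM final.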
KDM5B inhibitor = Primary screen for KDM5B Histone Demethylases FDH-coupled qHTS | Lysine-specific demethylase 5B (Homo sapiens), Q9UGL1 | KDM5B demethylase, FDH-coupled NADH fluorescence (FDH is formaldehyde dehydrogenase) | Potency, µM (highest dose often 57.7 µM), usual class: inhibitors | 220,000 compounds, 2.6% hits; further: nearly all actives have a fitted effect of over 70% in size
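Compound dilutions met 200 nM (final) KDM5BΔAP for 10 min at room temperature before substrate addition. The substrate mix held 12.5 µM H3K4me3 with cofactors 25 µM α-ketoglutarate and 50 µM Fe²⁺. NADH signal gain over 30 min defined activity.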
IP6K1 inh cnf = Confirmatory qHTS assay for small molecule inhibitors of Inositol hexaphosphate kinase 1 (IP6K1); 1,200 compounds, 13% hits; AID 1645852, 2021; recombinant IP6K1 kinase, ADP-Glo luminescence, 2 h; shares compounds with IP6K1 inh; Potency, µM (series often up to 49 µM), hits mostly inhibitors; further: nearly all actives have a fitted effect of over 65% in size
Large screens that a line does not name were inactive (follow-up assays come after a bar, where shown). Unless noted, the call rests on the fitted dose curve; in most records, active means well fitted inhibition curve with a large enough effect; inconclusive means small, poorly fitted or top-dose-only effect; inactive means no such curve, though single readings can be large or run the other way.

CCOc1ccc(/C=N/O)c(OC)c1	none (no result: IP6K1 inh)
Fc1ccc(CN2CCOC[C@H]2c2ncc(-c3ccc(Cl)s3)[nH]2)cc1	none
COCc1nnc2n1CCC(NC(=O)c1ccn(C)n1)CC2 (stereo unspecified)	none
C=C1CCC2C(C)(C)C(O)CCC2(C)C1CCC(C)CCO (stereo unspecified)	IP6K1 inh -30 (no result: KDM5B inhibitor) | IP6K1 inh cnf inconclusive
O=C(CNC(=O)c1cccc(-c2ccsc2)c1)NCc1ccccc1	none (no result: KDM5B inhibitor)
COc1ccc(-c2nc3cc(C)ccc3cc2CN2CCCC(O)C2)cc1OC (stereo unspecified)	none
COc1cc2c(Nc3ccc(Cl)c(Cl)c3F)ncnc2cc1OCC1C[C@@H]2CN(C)C[C@@H]2C1 (stereo partly specified)	none (no result: KDM5B inhibitor)
Cc1noc2c(-c3ccsc3)cc(-c3cccnc3)nc12	KDM5B inhibitor inconclusive
CCOc1ccc(/C=C(\C#N)C(=O)Nc2sc3c(c2C(=O)OC)C(C(=O)OC)CC3)cc1OC (stereo unspecified)	IP6K1 inh -29.4, KDM5B inhibitor inconclusive | IP6K1 inh cnf 2.91µM
COc1ccccc1N1CCN(C(=O)CCc2ccccc2C)CC1=O	IP6K1 inh -34 | IP6K1 inh cnf inactive
CCOC(=O)c1cccc(NC(=O)c2oc3c(c2C)-c2nn(CC)cc2CC3)c1	IP6K1 inh -28.3, KDM5B inhibitor inconclusive | IP6K1 inh cnf inconclusive
COc1ccc(-c2cnc3[nH]cc(CC(=O)N(C)C)c3c2)cc1	KDM5B inhibitor inconclusive
O=C1CC(c2ccccc2)Sc2nc(-c3ccc(F)cc3)nn21 (stereo unspecified)	IP6K1 inh -26.6 | IP6K1 inh cnf inactive
CCC(=O)c1c(O)cc(O)cc1O	IP6K1 inh -29 (no result: KDM5B inhibitor) | IP6K1 inh cnf inconclusive
O=C(NCCc1ccc(Cl)cc1)c1nc2sccn2c1-c1ccc(C(F)(F)F)cc1	none (no result: KDM5B inhibitor)
Cc1cccc(-c2cccc(CN3CCC(N[S+](=O)([O-])c4cccs4)CC3)c2)c1	none (no result: KDM5B inhibitor)
CC(C)NC(=O)N1CC[C@H](N=C2Nc3cc(F)ccc3N(CC(F)F)c3ccc(Cl)cc32)C1	none (no result: KDM5B inhibitor) | IP6K1 inh cnf inactive
CCCc1nc(C(=O)N2C[C@H](c3cccc(OC)c3)[C@@H](N)C2)cs1	IP6K1 inh -26.5, KDM5B inhibitor inconclusive | IP6K1 inh cnf inactive
CC(c1cc2ccccc2o1)N(C)Cc1nc(-c2ccc(C(F)(F)F)cc2)no1 (stereo unspecified)	none (no result: IP6K1 inh)
Cc1ccc(C(=O)N[C@@H]2CN(Cc3ccncc3)C[C@H]2CN(C)C)cc1C	KDM5B inhibitor inconclusive
Cc1noc(-c2ccn3c(CNC(=O)c4cc5ccccc5[nH]4)nnc3c2)n1	KDM5B inhibitor inconclusive
O=C(NCc1ccc(F)cc1)c1ccc2nc(-c3ccccn3)oc2c1	none (no result: KDM5B inhibitor)
